Source: PubChem BioAssay AID1903 (Southern Research Specialized Biocontainment Screening …, 2009)
About 1,200 (0.39%) of roughly 310,000 compounds were called active. How the calls were made is not given here. Not all results are given here. Results with a measured potency or affinity are listed apart.

Each molecule was assayed against Large T antigen (Simian virus 40) (UniProt P03070) (assay: SV40 large T antigen inhibitors, biochemical (AID 1903)). Details: SV40 large T antigen ATPase/helicase inhibition assay; at 20 µM; stronger effect = higher value.
Sequence of Large T antigen (Simian virus 40) (P03070 whole entry, looked up): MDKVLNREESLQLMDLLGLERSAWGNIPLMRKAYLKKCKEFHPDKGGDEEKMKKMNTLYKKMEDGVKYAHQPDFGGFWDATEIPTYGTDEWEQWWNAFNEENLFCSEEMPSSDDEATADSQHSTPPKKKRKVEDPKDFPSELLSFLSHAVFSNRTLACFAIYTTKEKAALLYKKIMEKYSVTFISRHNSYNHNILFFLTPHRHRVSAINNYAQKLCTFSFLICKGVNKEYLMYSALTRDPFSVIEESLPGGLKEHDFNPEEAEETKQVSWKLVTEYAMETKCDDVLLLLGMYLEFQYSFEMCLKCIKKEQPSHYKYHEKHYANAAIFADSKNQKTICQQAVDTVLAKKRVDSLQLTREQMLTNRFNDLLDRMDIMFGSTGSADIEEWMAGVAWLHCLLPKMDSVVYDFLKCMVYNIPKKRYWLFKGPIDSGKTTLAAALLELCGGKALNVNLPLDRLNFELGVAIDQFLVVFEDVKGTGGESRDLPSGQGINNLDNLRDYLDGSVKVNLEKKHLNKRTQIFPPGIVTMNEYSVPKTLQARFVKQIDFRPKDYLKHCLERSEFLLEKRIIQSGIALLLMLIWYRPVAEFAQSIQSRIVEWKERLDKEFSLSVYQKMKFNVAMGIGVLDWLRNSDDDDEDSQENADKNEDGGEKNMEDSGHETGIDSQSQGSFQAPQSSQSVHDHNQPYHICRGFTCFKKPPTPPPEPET

inhibition, inactive:
O=C(OCc1nnc(-c2ccccc2)o1)c1ccc(CO)cc1 3.3%
CCO[C@H]1OC(C(=O)NCc2nc3ccccc3[nH]2)=C[C@@H](c2ccccc2)[C@@H]1CCCO 1.96%
COc1ccc(C(=O)OCC(=O)c2c(N)n(C)c(=O)n(C)c2=O)cc1OC -4.08%
CCOc1ccc(C(=O)OCC(=O)c2c(N)n(C)c(=O)n(C)c2=O)cc1OCC 1.22%
O=C(NC(=S)Nc1ccc(S(=O)(=O)N2CCCCC2)cc1)c1ccc(Cl)cc1 1.56%
COC(=O)c1ccc(CN2C(=O)c3ccccc3C2=O)o1 10.1%
CSc1nc(-c2ccccc2)nc(NC(=O)c2ccccc2)c1C(C)=O 5.31%
COC(=O)C1=C[C@@H](C(=O)OC)[C@@H]2C3=C(C(=O)[C@]2(CC(C)C)NC(=O)c2ccccc2)[C@H](C)n2c(=O)n(-c4ccccc4)c(=O)n2[C@@H]3C1 19.3%
C/C(=N\NC(=O)c1nnn(-c2nonc2N)c1-c1cccs1)c1cccnc1 -7.39%
CN1C(=O)N(C)c2cccc3cccc1c23 21.8%
CC1N(C)c2cccc3cccc(c23)N1C 32.1%
OC(COCc1ccc2c(c1)OCO2)CN1CCCCC1 (stereo not drawn) 4.66%
COc1ccc(S(=O)(=O)NNC(=O)Cc2csc(C)n2)cc1[N+](=O)[O-] 10.2%
CCN1CCN(c2cc(C)c3cc(NC(=O)Cc4ccc(OC)c(OC)c4)ccc3n2)CC1 2.02%
CC1C(=O)OC(c2ccc(Br)cc2)C(C)(C)C1=O (stereo not drawn) 29.1%
CCOc1ccc2c(c1)C(c1ccccc1)=NNC(c1ccccc1)=N2 4.86%
CCN(c1ccc(NC(=O)CSc2nnc3nc(C)cc(C)n23)cc1)C(C)C 36%
CCN(CC)c1ccc(NC(=O)CSc2nc(C)cc(=O)[nH]2)cc1 35.5%
O=C(CSc1nc2c(c(=O)[nH]1)CCC2)Nc1ccc(F)cc1 22%
CC(=O)Nc1ccc(NC(=O)CSc2nc3nc(C)cc(C)c3c(=O)[nH]2)cc1 9.68%
CC(C)c1ccc(NC(=O)CSc2nc3c(c(=O)[nH]2)CCC3)cc1 10.4%
CCc1nc(SCC(=O)Nc2ccc(N(C)C)cc2)c2ccccc2n1 18.1%
Cc1cc(C)c2c(=O)[nH]c(SCC(=O)Nc3ccc(N(C)C)cc3)nc2n1 31.4%
Cc1cc(C)n2c(SCC(=O)Nc3ccc(F)cc3)nnc2n1 8.2%
Cc1ccc([N+](=O)[O-])cc1NC1CC(O)C(CO)O1 (stereo not drawn) 3.41%
CN(C)CCN(C(=O)c1ccc(S(=O)(=O)N2CCc3ccccc32)cc1)c1nc2ccc(F)cc2s1 14.4%
Cc1ccc(S(=O)(=O)/C(C#N)=C/c2c(N3CC(C)OC(C)C3)nc3c(C)cccn3c2=O)cc1 (stereo not drawn) 23.9%
COc1cc2c(cc1OC)CN(C(=O)/C=C/c1cc(OC)c(OC)c(OC)c1)CC2 7.46%
O=C(N/N=C\c1ccc(OC(=O)c2ccco2)cc1)c1ccc(Cl)cc1 11.3%
O=C(N/N=C/c1ccc(OC(=O)c2ccco2)cc1)c1ccncc1 15.9%
C=CCc1ccccc1OCC(O)Cn1ccnc1C (stereo not drawn) 10.2%
O=c1ccc2cc3c4c(c2o1)CCCN4CCC3 3.45%
CC(C)c1cc(=O)oc2c3c4c(cc12)CCCN4CCC3 4.43%
CCc1ccc(NC(=O)[C@H](NC(=O)[C@@H]2Cc3ccccc3CN2)c2ccccc2)cc1 7.36%
CCCc1c(C(=O)N/N=C/C(C)=C/c2ccccc2)nnn1-c1nonc1N 15.4%
O=C(Cn1nnc(-c2ccc(NC(=O)c3ccccc3F)cc2)n1)NCc1ccc(F)cc1 16.3%
CCCc1nnc(NC(=O)Cn2c(=O)oc3ccccc32)s1 3.95%
CCc1nnc(NC(=O)Cn2c(=O)oc3ccccc32)s1 1.21%
N/C(=N\NS(=O)(=O)c1ccccc1)c1ccccn1 16.4%
Cc1nnc(NC(=O)CSc2nnc(C)n2Cc2ccccc2)s1 -83.7%
COC(=O)Nc1ccc([N+](=O)[O-])cc1OC 3%
COc1ccc(OC(=O)Nc2ccc([N+](=O)[O-])cc2OC)cc1 0.1%
Oc1cccc(/C=N/Nc2ncnc3c2ncn3Cc2ccccc2)c1 10.2%
COc1cccc(/C=N/Nc2ncnc3c2ncn3Cc2ccccc2)c1O 18.1%
CCc1nn(CC(=O)N2CCC(C(N)=O)CC2)c(=O)c2cc3occc3n12 5.76%
CCCCC(=O)N1C/C=C\[C@H](c2ccc(OC)cc2)N(Cc2ccc(F)cc2)C(=O)[C@@H]1C -1.49%
Cc1c(C(=O)OCC(=O)NCc2ccccc2)oc2ccccc12 13.4%
COC(=O)c1ccccc1NC(=O)c1cnn2c(C)cc(C)nc12 -5.22%
CCn1c(/C=C/c2cc(Br)ccc2O)nc2ccccc2c1=O 27%
COc1ccc(/C=C/c2nc3ccccc3c(=O)n2-c2cccc(C(=O)O)c2)cc1 12.5%
O=C(O)c1ccc(-n2c(/C=C/c3ccccc3)nc3ccccc3c2=O)cc1 13.9%
CCn1c(/C=C/c2ccc(O)cc2)nc2ccccc2c1=O 26.9%
CC(C)c1ccc(NC(=O)CSc2nc(-c3ccccc3F)nc3nc[nH]c23)cc1 3.55%
CCOc1ccc(CCNC(=O)CCC(=O)Nc2ccc3nc(N4CCN(C)CC4)cc(C)c3c2)cc1OCC 2.93%
O=C(CCl)N1c2ccccc2CCc2ccccc21 8.1%
O=C(CN1CCCCC1)N1c2ccccc2CCc2ccccc21 0.59%
Cc1cc(NS(=O)(=O)Cc2ccccc2)no1 3.2%
CCCN(C(=O)c1ccc(N(C)S(=O)(=O)c2ccc(C)cc2)cc1)C1CCS(=O)(=O)C1 (stereo not drawn) 11%
